Sampled rows, rich in hits. Any-hit rate of the full collection: about 8.3%.
Marburg entry inh: inhibitors of Marburg virus binding or cell entry; Marburg virus pseudotyped entry inhibition, cell reporter; hit rate 1.8% among 300,000; Potency, µM (top dose mostly 37.8 µM), most hits filed as inhibitors; AID 540276; calls by dose curve; tested in HEK293 cells
FBPA Giardia inh: Giardia lamblia aldolase inhibition; A8B2U2; purified Giardia FBPA; Potency, µM (doses to about 59.6 µM), hits mostly inhibitors; hit rate 0.71% among 290,000; also: nearly all actives have a fitted effect of over 55% in size
Target sequence (A8B2U2 whole entry, looked up): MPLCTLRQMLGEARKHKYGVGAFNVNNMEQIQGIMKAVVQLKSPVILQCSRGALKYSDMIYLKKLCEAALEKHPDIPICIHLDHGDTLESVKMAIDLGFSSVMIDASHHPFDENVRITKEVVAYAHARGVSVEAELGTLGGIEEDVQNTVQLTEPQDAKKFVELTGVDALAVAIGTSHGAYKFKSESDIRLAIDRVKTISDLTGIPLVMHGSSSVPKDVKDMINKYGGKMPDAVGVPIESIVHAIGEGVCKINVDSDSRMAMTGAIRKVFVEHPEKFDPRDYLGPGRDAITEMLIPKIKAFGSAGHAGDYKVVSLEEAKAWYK
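40 nM FBPA preincubated 10 min at RT with compound (up to 57.5 uM final), then substrate plus GAPDH/TPI/NAD/arsenate coupling and diaphorase/resazurin added. Fluorescence read after 20 min at RT, 525/598 nm.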
HCMV inh: human cytomegalovirus inhibition | activity change, negative = inhibition, % at 57.5 µM | HFF cells, HCMV-luciferase reporter, 72 h; active compounds read low | hit rate 4.5% among 410,000 | AID 1259415; in the data active = activity change below about -60%; inconclusive = no clear call, values can overlap the other calls; inactive = above about -39%
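Steps: HFFs plated, 16 h 37C; compounds added; HCMV-luciferase added to MOI 1 PFU/cell; 72 h 37C; OneGlo reagent, 5 min room temperature; luminescence read, normalized to controls.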
LASV entry inh: inhibitors of Lassa virus binding or cell entry; Lassa virus pseudotype entry inhibition, cell reporter; Potency, µM (doses to about 37.9 µM), hits mostly inhibitors; hit rate 1.2% among 300,000; calls by dose curve; tested in HEK293 cells; also: nearly all actives have a fitted effect of over 50% in size
FMDV inh: blocks foot and mouth disease virus; FMDV antiviral cell-based qHTS; Potency, µM (highest dose often 57.9 µM), usual class: inhibitors; hit rate 1.2% among 410,000; AID 1159524; calls by dose curve; tested in HEK293T cells; also: read-out not given here; nearly all actives have a fitted effect of over 45% in size
HCV inh: inhibitors of hepatitis C virus infection; Huh7.5.1 HCVcc-Cre infection, luciferase reporter, 44 h; Potency, µM (series often up to 41.8 µM), actives largely listed as inhibitors; AID 651820; hit rate 3.4% among 340,000
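A cell-based infection assay in which seeded cells (1,000 per well) receive test compound after 4 h, are inoculated with HCVcc-Cre at approximately 0.5 moi, and are incubated 44 h before luminescence detection.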
Numbers stand for hits; - = inactive; ? = inconclusive; . = not tested or not shown; ! = not active in a repeat; [ ] = dose if it differs, or a comment. Unless noted, calls follow the shape of the dose curve; as a rule, active = well fitted curve in the direction sought with a large enough effect; inconclusive = small, poorly fitted or top-dose-only effect, or another doubt; inactive = no such curve, though single readings can be large; an effect the other way counts as inactive or inconclusive.

SMILES	Marburg entry inh	FBPA Giardia inh	HCMV inh	LASV entry inh	FMDV inh	HCV inh
CCOc1cccc(CNc2ccc(O)cc2)c1OCc1ccccc1Cl	-	-	?	?	?	?
O=C(N=Nc1c(O)[nH]c2c(Cl)cc(Cl)cc12)c1ccccc1O	.	.	-	.	.	.
CCOc1cccc(CNc2ccc(O)cc2)c1OCc1ccc(Cl)cc1Cl	?	12.6µM	?	?	?	-
Cc1ccc(-n2nnnc2SCC(=O)Nc2ccccc2-c2ccccc2)cc1C	?	-	-	-	?	?
COC(=O)[C@@H]1CCCN1Cc1ccc2c(c1)CN(Cc1cccn1-c1ccccn1)CCO2	.	.	.	.	-	.
CNC(=O)COC(=O)/C=C/c1cccs1	?	-	-	-	-	-
Cc1ccc(-c2csc(NC(=O)c3ccc(S(=O)(=O)N4CCc5ccccc54)cc3)n2)cc1	-	-	?	-	?	4.47µM
Cc1cc(C(=O)NC2CCCc3c2cnn3-c2cccc(C)c2C)no1 (centres undefined)	?	-	-97	?	-	11µM
COc1ccc(Nc2nc(OC)nc(N3CCOCC3)n2)cc1	.	-	-	.	-	-
Cc1ccc(Nc2nc(OC(C(F)(F)F)C(F)(F)F)nc(N3CCOCC3)n2)cc1	1µM	-	-	-	?	-
O=C(Nc1nc(-c2ccccc2)cs1)c1ccc(S(=O)(=O)N2CCc3ccccc32)cc1	?	-	-77.4	?	?	10µM
O=C(COC(=O)/C=C/c1cccs1)NC1CC1	?	-	-60	?	-	-
CC1=C(C(=O)NC2CCCc3c2cnn3-c2cccc(C)c2C)OCCO1 (centres undefined)	?	.	-79	?	?	3.5µM
C[C@H](c1ccccc1)N1C(=O)[C@H]2[C@@H]3[C@H](O)[C@H](O)CC(=O)[C@H]3CC[C@H]2C1=O	.	-[12.9 µM]	.	.	.	.
Cc1noc(C)c1C(=O)Nc1nnc(CC(C)C)s1	-	-	-	-	-	-
Oc1ccc2c3c1O[C@H]1c4[nH]c5ccccc5c4C[C@@]4(O)C(C2)N(CC2CC2)CCC314 (some centres undefined)	16µM	-	.	18µM	-	.
Cc1ccc(C)c(N2CCN(C(=O)C3CCN(Cc4nc(-c5cccc(Cl)c5)oc4C)CC3)CC2)c1	?	.	-	-	20µM	.
COc1ccccc1CNC(=O)C1CCCN(S(=O)(=O)c2ccc3c(c2)oc(=O)n3C)C1 (centres undefined)	-	.	-	-	-	.
Nc1nnc(/C=C/c2ccccc2Cl)s1	7.1µM	-	-	?	-	-
O=C(NCC1CC1)c1cnc(N2CCN(Cc3cccc(F)c3)C2=O)s1	.	.	-98.7	.	.	.
Cc1oc(-c2ccc(Cl)cc2)nc1CN1CCC(C(=O)NCCCN2CCOCC2)CC1	13µM	-	-	?	-	8.91µM
Cc1ncc2c(c1CNS(=O)(=O)N(C)C)CCN(C(=O)/C=C/c1cccc(F)c1)C2	.	.	.	.	-	.
O=S1(=O)CCSC[C@@H](CN2CCCC2)N1	.	.	-	?	.	.
CCc1ccc(-c2nc(CN3CCC(C(=O)N4CCN(c5ccccc5)CC4)CC3)c(C)o2)cc1	?	-	?	?	?	?
COc1ccc(NC(=O)N2CCC(CN3CCCC3)CC2)c(OC)c1	.	.	-	?	-	.
SMILES	Marburg entry inh	FBPA Giardia inh	HCMV inh	LASV entry inh	FMDV inh	HCV inh
COc1ccc([C@]23Cc4cc(OC)c(OC)cc4C(O2)c2c(cc(-c4ccccc4)oc2=O)O3)cc1	.	-[12.9 µM]	.	.	.	.
Cc1oc(-c2ccc(Cl)cc2)nc1CN1CCC(C(=O)NCCCN2CCN(c3cccc(Cl)c3)CC2)CC1	?	.	?	?	25.1µM	.
COc1ccc(-c2nn(-c3ccccc3)cc2CO)cc1	?	-	-	-	-	?
Cc1cnc(C)c(-c2cc(F)cc3c2OC(CNC(=O)c2cc(Cl)ccc2F)C3)n1 (centres undefined)	.	.	.	.	-	.
CCCCNC(=O)C1CCCN(Cc2nc(-c3ccc(Cl)cc3)oc2C)C1 (centres undefined)	-	.	-	-	?	.
CCCCCCCCCCCCCCCC[N+](C)(C)CC	.	.	-96	.	-	?
CCCCn1c(N)c(-c2nc3ccccc3s2)c2c([N+](=O)[O-])nn(CC)c(=O)c21	?	-	-	?	-	?
NC(=S)NN=C(Cc1ccccc1)Cc1ccccc1	?	-	-70.2	?	?	?
C=CC1CN(C(=O)OCC(Cl)(Cl)Cl)C2CC3c4ccc(OC)cc4NC3C3CC1C2CO3 (centres undefined)	.	.	.	.	?	10µM
Cc1ccc(NC(=O)c2ccccc2NS(=O)(=O)c2ccc(Cl)s2)cc1	10µM	-	-98	?	-	11µM

Screens (PubChem)
